The structures appear in SMILES notation. Where a name gives a salt, the structure may show the parent alone. ± gives the standard deviation of the averaged measurements.

The assay relates to E18 rat cortical neuron-glia co-culture. The assay is described as follows: fiber score / MBP score (myelination specific beyond OL differentiation) (ratio); higher = more myelination-specific MBP alignment. The conditions noted are these: 1 µM; treatment time: 8 days (DIV5-DIV13). In outline: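 Papain-dissociated primary E18 rat cortical co-cultures, plated at 20,000 cells/well on poly-d-lysine/laminin 96-well plates, were exposed to library compounds at 1 or 5 µM in myelination medium between DIV5 and DIV13. Following fixation in 4 % paraformaldehyde, cultures were stained for MBP, Olig2 and DAPI, and four 10X fields per well were analysed in duplicate wells. Values are the ratio of fiber score (continuous MBP fiber length per Olig2+ nucleus) to MBP score (thresholded MBP area × intensity per Olig2+ nucleus).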
Take `NC(=O)N1c2ccccc2C=Cc2ccccc21` [Carbamazepine]: the “fiber score / MBP score” value came to 0.735.

Take `CCOC(=O)[C@H](CCc1ccccc1)N[C@H]1CCc2ccccc2N(CC(=O)O)C1=O` [Benazepril]: the “fiber score / MBP score” value came to 0.766.

For the compound `C[C@H]1C[C@@H]2[C@H]([C@@H](O)C[C@@]3(C)[C@H]2CC[C@]3(O)C(=O)CO)[C@@]2(C)C=CC(=O)C=C12` [Methylprednisolone], the “fiber score / MBP score” value came to 0.918.

Take `CC(=O)[C@H]1CC[C@H]2[C@@H]3CCC4=CC(=O)CC[C@]4(C)[C@H]3CC[C@]12C` [Progesterone]: the “fiber score / MBP score” value amounted to 0.688.

For `O=C(c1ccc(OCCN2CCCCC2)cc1)c1c(-c2ccc(O)cc2)sc2cc(O)ccc12` [Raloxifene], the “fiber score / MBP score” value is 0.211.

Take `CNCCC(Oc1ccc(C(F)(F)F)cc1)c1ccccc1` (centres undefined) [Fluoxetine hydrochloride]: the “fiber score / MBP score” value was 0.807.

On to `CN(C)CCOC(C)(c1ccccc1)c1ccccn1` (centres undefined) [Doxylamine], for which the “fiber score / MBP score” value is 0.674.

For the compound `CCOC(=O)O[C@]1(C(=O)OCCl)CC[C@H]2[C@@H]3CCC4=CC(=O)C=C[C@]4(C)[C@H]3[C@@H](O)C[C@@]21C` [Loteprednol etabonate], the “fiber score / MBP score” value was 0.604.

In the case of `CC(=O)OCC(=O)[C@@]12OC(C)(C)O[C@@H]1C[C@H]1[C@@H]3C[C@H](F)C4=CC(=O)C=C[C@]4(C)[C@@]3(F)[C@@H](O)C[C@@]12C` [Fluocinonide], the “fiber score / MBP score” value was determined as 0.861.

As for `CCCN[C@H]1CCc2nc(N)sc2C1` [Pramipexole], the “fiber score / MBP score” value is 0.851 ± 0.02.

As for `CC(CCc1ccccc1)NCC(O)c1ccc(O)c(C(N)=O)c1` (centres undefined) [Labetalol], the “fiber score / MBP score” value was 0.511.

`CC(C)NCC(O)COc1cccc2[nH]ccc12` (centres undefined) [Pindolol]: the “fiber score / MBP score” value was 1.07.

In the case of `Clc1ccc(COC(Cn2ccnc2)c2ccc(Cl)cc2Cl)c(Cl)c1` (centres undefined) [Miconazole], the “fiber score / MBP score” value amounted to 0.482.

Take `CCN(CC)C(=S)SSC(=S)N(CC)CC` [Disulfiram]: the “fiber score / MBP score” value worked out at 1.15.

Regarding `CC(=O)N1CCN(c2ccc(OCC3COC(Cn4ccnc4)(c4ccc(Cl)cc4Cl)O3)cc2)CC1` (centres undefined) [Ketoconazole], the “fiber score / MBP score” value is 0.468.

Turning to `O=C1C(CC[S+]([O-])c2ccccc2)C(=O)N(c2ccccc2)N1c1ccccc1` (centres undefined) [Sulfinpyrazone], the “fiber score / MBP score” value was 1.18.

For the compound `CC[C@H]1OC(=O)[C@H](C)C(=O)[C@H](C)[C@@H](O[C@@H]2O[C@H](C)C[C@H](N(C)C)[C@H]2O)[C@](C)(OC)C[C@@H](C)C(=O)[C@H](C)[C@H]2N(CCCCn3cnc(-c4cccnc4)c3)C(=O)O[C@]12C` [Telithromycin], the “fiber score / MBP score” value was 0.819.

As for `COc1ccc2cc([C@H](C)C(=O)O)ccc2c1` [Naproxen], the “fiber score / MBP score” value amounted to 0.831.

On to `C[C@@H]1C[C@H]2[C@@H]3C[C@H](F)C4=CC(=O)C(Cl)=C[C@]4(C)[C@@]3(F)[C@@H](O)C[C@]2(C)[C@@]1(O)C(=O)CO` [Halometasone hydrate], for which the “fiber score / MBP score” value worked out at 0.566.

On to `C=C(CC)C(=O)c1ccc(OCC(=O)O)c(Cl)c1Cl` [Ethacrynic Acid], for which the “fiber score / MBP score” value amounted to 2.03.

For `O=C(O)c1cccnc1` [Niacin], the “fiber score / MBP score” value amounted to 1.05.

`Cc1ccc(O)c([C@H](CCN(C(C)C)C(C)C)c2ccccc2)c1` [Tolterodine]: the “fiber score / MBP score” value was found to be 0.747.

With `CS(=O)(=O)c1ccc(-c2cc(Br)sc2-c2ccc(F)cc2)cc1`, the “fiber score / MBP score” value came out at 0.92.

With `O=c1c(-c2ccccc2)c1-c1ccccc1` [Diphenylcyclopropenone], the “fiber score / MBP score” value is 0.809.

On to `CCN(CC)CC#CCOC(=O)C(O)(c1ccccc1)C1CCCCC1` (centres undefined) [Oxybutynin], for which the “fiber score / MBP score” value came to 0.964.

Take `OC(c1cc(C(F)(F)F)nc2c(C(F)(F)F)cccc12)C1CCCCN1` (centres undefined) [Mefloquine]: the “fiber score / MBP score” value was 0.726.

As for `C=CCc1ccc(O)c(-c2ccc(O)c(CC=C)c2)c1` [Honokiol], the “fiber score / MBP score” value came out at 0.744.

Consider `C[C@H]1[C@H](OC(=O)CCC(=O)O)O[C@@H]2O[C@@]3(C)CC[C@H]4[C@H](C)CC[C@@H]1[C@@]24OO3` [Artesunate], for which the “fiber score / MBP score” value was found to be 0.652.

On to `CN1CCN(CCCN2c3ccccc3Sc3ccc(C(F)(F)F)cc32)CC1` [Trifluoperazine], for which the “fiber score / MBP score” value turned out to be 0.177.

As to `Clc1ccc2c(c1)CCc1cccnc1C2=C1CCNCC1` [Desloratadine], the “fiber score / MBP score” value came to 0.902.

With `NC[C@H]1CC[C@H](C(=O)Oc2ccc(CCC(=O)O)cc2)CC1` [Cetraxate], the “fiber score / MBP score” value worked out at 1.07.

As for `COC(=O)Nc1nc2cc(C(=O)c3ccc(F)cc3)ccc2[nH]1` [Flubendazole], the “fiber score / MBP score” value was determined as 0.494.

With `CCc1c2c(nc3ccc(OC(=O)N4CCC(N5CCCCC5)CC4)cc13)-c1cc3c(c(=O)n1C2)COC(=O)[C@]3(O)CC` [Irinotecan], the “fiber score / MBP score” value was found to be 2.03.

`CN1[C@@H](CC(=O)c2ccccc2)CCC[C@H]1C[C@H](O)c1ccccc1` [Lobeline]: the “fiber score / MBP score” value is 0.981.

As for `CN(Cc1cnc2nc(N)nc(N)c2n1)c1ccc(C(=O)N[C@@H](CCC(=O)O)C(=O)O)cc1` [Methotrexate], the “fiber score / MBP score” value was 1.06.

Regarding `O=C1CCc2ccc(OCCCCN3CCN(c4cccc(Cl)c4Cl)CC3)cc2N1` [Aripiprazole], the “fiber score / MBP score” value stood at 0.301.

For the compound `Clc1ccc(COC(Cn2ccnc2)c2ccc(Cl)cc2Cl)cc1` (centres undefined) [Econazole], the “fiber score / MBP score” value came out at 0.731.

Turning to `O=C1[C@H]2CCCC[C@H]2C(=O)N1CCCCN1CCN(c2nsc3ccccc23)CC1` [Perospirone], the “fiber score / MBP score” value was 0.291.

`Clc1ccc(CO/N=C(\Cn2ccnc2)c2ccc(Cl)cc2Cl)c(Cl)c1` [Oxiconazole]: the “fiber score / MBP score” value was 0.501.

The values above are taken from the supplement of paper PMC4840960.
